Among the data in PubChem BioAssay AID1835 (Johns Hopkins Ion Channel Center, 2009) are activity increase over dofetilide control, less the hit threshold values, retold here.

Each structure is given as a SMILES string. The campaign covered roughly 2,400 compounds. About 750 (31%) were called active. This is one part of the list. A number with no mark means an inactive call.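 The calls were made as follows: active = median signal gain over dofetilide-blocked control wells reaching their mean plus 3 SD, so readout 1 at least 0; inactive = the rest.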

Chain of Voltage-gated inwardly rectifying potassium channel KCNH2 (Homo sapiens) (Q12809 whole entry, looked up): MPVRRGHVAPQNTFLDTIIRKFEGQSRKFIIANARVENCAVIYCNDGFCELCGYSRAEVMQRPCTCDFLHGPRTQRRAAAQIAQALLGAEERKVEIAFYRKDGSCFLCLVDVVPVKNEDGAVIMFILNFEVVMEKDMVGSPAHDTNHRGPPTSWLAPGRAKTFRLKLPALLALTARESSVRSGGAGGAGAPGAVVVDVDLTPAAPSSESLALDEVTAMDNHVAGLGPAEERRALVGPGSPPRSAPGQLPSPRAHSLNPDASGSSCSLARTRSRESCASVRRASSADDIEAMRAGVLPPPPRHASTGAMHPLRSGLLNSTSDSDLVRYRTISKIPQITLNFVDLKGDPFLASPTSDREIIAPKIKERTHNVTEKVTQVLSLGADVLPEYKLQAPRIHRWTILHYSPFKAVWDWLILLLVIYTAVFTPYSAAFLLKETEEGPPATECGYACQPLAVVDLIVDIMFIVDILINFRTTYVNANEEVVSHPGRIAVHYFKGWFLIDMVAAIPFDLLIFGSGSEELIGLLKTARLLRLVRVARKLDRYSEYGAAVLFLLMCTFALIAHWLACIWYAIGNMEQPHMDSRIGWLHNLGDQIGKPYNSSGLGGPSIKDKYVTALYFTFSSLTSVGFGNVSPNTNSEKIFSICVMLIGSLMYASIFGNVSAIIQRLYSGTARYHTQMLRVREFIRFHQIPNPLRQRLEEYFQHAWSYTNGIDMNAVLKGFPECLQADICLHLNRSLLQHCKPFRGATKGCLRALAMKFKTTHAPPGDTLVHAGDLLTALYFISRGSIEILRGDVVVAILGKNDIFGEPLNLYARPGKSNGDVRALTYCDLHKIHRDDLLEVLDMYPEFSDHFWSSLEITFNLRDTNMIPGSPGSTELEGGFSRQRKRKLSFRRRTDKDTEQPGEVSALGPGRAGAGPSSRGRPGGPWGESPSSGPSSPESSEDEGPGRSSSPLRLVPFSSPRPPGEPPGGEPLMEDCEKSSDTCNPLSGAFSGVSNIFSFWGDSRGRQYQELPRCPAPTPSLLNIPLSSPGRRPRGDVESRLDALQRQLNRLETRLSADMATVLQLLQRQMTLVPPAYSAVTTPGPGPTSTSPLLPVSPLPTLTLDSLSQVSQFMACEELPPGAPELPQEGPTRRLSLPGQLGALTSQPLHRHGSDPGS

The test concerns the target Voltage-gated inwardly rectifying potassium channel KCNH2 (Homo sapiens) (UniProt Q12809). The test can be described thus: modulators restoring hERG flux under dofetilide – cell-based, thallium flux, duplicate retest, dofetilide IC70, confirmation (AID 1835). The settings on record: hERG cell line, FluxOR thallium flux, dofetilide-blocked; at 10 µM; hits give high values.
In the case of `O=C1c2cccc3cccc(c23)C(=O)C1(O)O`, the activity increase over dofetilide control, less the hit threshold is -24%.

For the compound `O=C(c1cccs1)N1CCN(C23CC4CC(CC(C4)C2)C3)CC1`, the activity increase over dofetilide control, less the hit threshold was -21%.

With `COc1ccc(-n2cnc3ccccc3c2=O)c([N+](=O)[O-])c1`, the activity increase over dofetilide control, less the hit threshold is -9%.

`CCOc1ccccc1NC(=S)NC(=O)c1ccco1`: the activity increase over dofetilide control, less the hit threshold is 3% (active).

Regarding `O=c1cc(-c2ccccc2)cc(-c2ccccc2)n1O`, the activity increase over dofetilide control, less the hit threshold is 22% (active).

With `COc1cc(C(=O)NCc2ccc(-c3nc4ccccc4o3)cc2)cc(OC)c1OC`, the activity increase over dofetilide control, less the hit threshold was -12%.

For `COc1cccc(C=Nc2cc(C)cc(C)c2)c1O`, the activity increase over dofetilide control, less the hit threshold was 3% (active).

As to `CNC(=S)Nc1sc2c(c1C(=O)OC)CCC2`, the activity increase over dofetilide control, less the hit threshold is 17% (active).

As to `Cc1cc(C=O)c2c(c1)C=CC1(Oc3ccccc3C(=O)N1C)O2` (stereo not given), the activity increase over dofetilide control, less the hit threshold is -29%.

As to `CC1Cc2ccccc2N1C(=S)NC(=O)C1(C)CC1(Cl)Cl` (stereo not given), the activity increase over dofetilide control, less the hit threshold is 42% (active).

As for `Cc1ccc(Nc2nc(-c3cccs3)cs2)nc1`, the activity increase over dofetilide control, less the hit threshold was 1% (active).

Turning to `COc1cccc2sc(Nc3nnc(-c4cccs4)o3)nc12`, the activity increase over dofetilide control, less the hit threshold was 52% (active).

Regarding `CCOc1ccc2[nH]c(=O)c(CN(Cc3ccc(C)cc3)C(=O)N3CCCC3)cc2c1`, the activity increase over dofetilide control, less the hit threshold is -8%.

As for `COc1cccc2sc(Nc3nnc(-c4ccccc4Cl)o3)nc12`, the activity increase over dofetilide control, less the hit threshold was 16% (active).

With `O=C(NC(=S)Nc1cccc(Cl)c1)c1cncc(Br)c1`, the activity increase over dofetilide control, less the hit threshold was -10%.

Consider `COc1ccc(CCNC(=O)CSc2ccc3nnc(CCNC(=O)c4ccccc4)n3n2)cc1OC`, for which the activity increase over dofetilide control, less the hit threshold was -13%.

In the case of `CC(=O)Nc1ccc(S(=O)(=O)N2CCC(C(=O)O)CC2)cc1`, the activity increase over dofetilide control, less the hit threshold was -6%.

Turning to `CC(C)OC(=O)c1c2nc3ccccc3nc2n2c1[nH]c(=O)c1ccccc12`, the activity increase over dofetilide control, less the hit threshold is 85% (active).

On to `Cc1ccc(C(=O)Sc2cccccc2=O)cc1`, for which the activity increase over dofetilide control, less the hit threshold was 8% (active).

As for `COc1ccc2ncc(OC(C)=O)cc2c1`, the activity increase over dofetilide control, less the hit threshold was -14%.

Regarding `Cc1c(/C=C2\SC(=O)N(CC(=O)Nc3ccc4c(c3)OCO4)C2=O)c2ccccc2n1C`, the activity increase over dofetilide control, less the hit threshold was -11%.

`CC(C)(C)c1ccc(C(=O)NC(=S)N2CCCC2)cc1`: the activity increase over dofetilide control, less the hit threshold is -6%.

In the case of `Cc1ccc(OCc2ccoc2C(=O)O)cc1C`, the activity increase over dofetilide control, less the hit threshold is 11% (active).

As for `Brc1ccc(-c2noc(CCc3ccccc3)n2)cc1`, the activity increase over dofetilide control, less the hit threshold is -20%.

With `COc1ccccc1C(=O)COC(=O)c1ccc(-n2cnnn2)cc1`, the activity increase over dofetilide control, less the hit threshold is -21%.

Take `CN(CC(=O)Nc1ccc(OC(F)(F)F)cc1)S(=O)(=O)c1cnc[nH]1`: the activity increase over dofetilide control, less the hit threshold was -9%.

Consider `CCC1(c2ccc(Cl)cc2)NC(=S)N(c2ccc(C)cc2)N1` (stereo not given), for which the activity increase over dofetilide control, less the hit threshold was 66% (active).

Turning to `c1ccc(-c2ccc(-c3ccncn3)cc2)cc1`, the activity increase over dofetilide control, less the hit threshold was -14%.

Turning to `O=C(CCNC(=O)C1CCN(S(=O)(=O)c2ccc(F)cc2)CC1)NCc1ccc(Cl)cc1`, the activity increase over dofetilide control, less the hit threshold was -16%.

On to `CCN1CCN(CCNC(=O)CCCn2nc(C)c3c(C)n(-c4ccc(C)cc4)nc3c2=O)CC1`, for which the activity increase over dofetilide control, less the hit threshold is -8%.

Turning to `CC1CCCC(C(=O)OCc2ccccc2)N1` (stereo not given), the activity increase over dofetilide control, less the hit threshold was -3%.

For `CCCCCCCc1c(O)nc(SCC(=O)O)[nH]c1=O`, the activity increase over dofetilide control, less the hit threshold is -6%.

As to `O=c1c2ccccc2nc(-c2ccc(Cl)c(Cl)c2)n1O`, the activity increase over dofetilide control, less the hit threshold is 36% (active).

Take `CC1(OC(=O)c2ccc(Cl)nc2)C(=O)C=C2C=C(c3ccc(C#N)cc3)OC=C2C1=O` (stereo not given): the activity increase over dofetilide control, less the hit threshold is -3%.

Consider `COc1ccc(OC)c(NC(=O)COC(=O)c2ccc(-n3cnnn3)cc2)c1`, for which the activity increase over dofetilide control, less the hit threshold is -10%.

As to `O=C(NNc1nc2c(F)cccc2s1)c1cc(=O)c2ccccc2o1`, the activity increase over dofetilide control, less the hit threshold is 6% (active).

As for `CN(Cc1cccc(C(F)(F)F)c1)Cc1nc(-c2cnccn2)no1`, the activity increase over dofetilide control, less the hit threshold was -8%.

Turning to `Cc1ccc(NC(=S)c2nc3ccccc3s2)cc1`, the activity increase over dofetilide control, less the hit threshold is 5% (active).

Take `CCOC(=O)c1c(SCC(=O)Nc2nc(C)cs2)nc(=O)[nH]c1C`: the activity increase over dofetilide control, less the hit threshold was -16%.

Take `O=C(Nc1ccc(Cl)c(-c2nc3ccccc3[nH]2)c1)c1cccnc1`: the activity increase over dofetilide control, less the hit threshold was -43%.

Turning to `O=C(CN1C(=O)c2cccc3cccc1c23)Nc1cccnc1`, the activity increase over dofetilide control, less the hit threshold was -17%.

Take `Cc1ccc(/C=C/C(=O)C2C(=O)c3ccccc3C2=O)cc1`: the activity increase over dofetilide control, less the hit threshold is 42% (active).

On to `O=c1oc2cc(OCCO)ccc2c2c1CCCC2`, for which the activity increase over dofetilide control, less the hit threshold is -8%.

For the compound `CC1=NN(c2ccccc2)C(=O)/C1=C/c1ccc(-c2ccc(C)c(C(=O)O)c2)o1`, the activity increase over dofetilide control, less the hit threshold was -18%.

As for `O=C(COc1ccc([N+](=O)[O-])cc1)Nc1cccnc1`, the activity increase over dofetilide control, less the hit threshold is -25%.

In the case of `Cc1ccc(/C(O)=C2\C(=O)C(=O)N(Cc3cccnc3)C2c2ccccc2[N+](=O)[O-])cc1` (stereo not given), the activity increase over dofetilide control, less the hit threshold is -26%.

Consider `CCN(C(=S)NC(=O)c1ccccc1Br)C1CCCCC1`, for which the activity increase over dofetilide control, less the hit threshold is 80% (active).

In the case of `O=C(CN1C(=O)COc2ccccc21)NNC(=O)Nc1ccccc1F`, the activity increase over dofetilide control, less the hit threshold is -22%.

On to `CC(C)[C@H](NC(=O)OC(C)(C)C)C(=O)NCC1CCC(C(=O)N[C@@H](Cc2ccccc2)C(=O)O)CC1` (stereo not given in full), for which the activity increase over dofetilide control, less the hit threshold was -5%.

`COc1ccc(N2C(=O)/C(=C/c3cccs3)NC2=S)cc1`: the activity increase over dofetilide control, less the hit threshold was -21%.
